# TLR9-MyD88 inh = TLR9-MyD88 interaction inhibition | Q9NR96+Q99836 | CHO BLA complementation TLR9-MyD88, CCF4 FRET ratio | inhibition, % at 4.98 µM | 340,000 compounds, 0.21% hits | AID 504734;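 active means inhibition above the mean over all tested compounds plus 3 SD, cut at about 21% in these data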;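 further: 0% = DMSO only wells and 100% = clavulanate BLA inhibitor control wells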
# Myeloid diff MLP = promotes myeloid progenitor differentiation. calls only at 10 µM. 360,000 compounds, 1% hits. ER-HoxA9 myeloid progenitors, lysozyme-GFP differentiation, flow cytometry. AID 624256;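 active means normalized GFP-positive differentiation at or above the plate's own cutoff, the solvent-only control mean plus 3 SD; inconclusive means no clear call, values can overlap the other calls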;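 further: cells exposed to compound for four days before flow analysis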
# NOD2-RIPK2 inh = blocks binding of human NOD2 to RIPK2; CHO BLA complementation NOD2-RIPK2, CCF4 ratio; inhibition, % at 4.98 µM; 360,000 compounds, 0.38% hits; O43353; in the data active means inhibition above about 21%;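 further: 0% = vehicle only and 100% = reference blocker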
# TLR4-MyD88 BLA = blocks binding of human TLR4 to MyD88. 200,000 compounds, 0.18% hits. HeLa CL3-4 TLR4/MyD88 BLA complementation, FRET ratio. O00206+Q99836. AID 861. inhibition, % at 8.4 µM; in the data active means inhibition above about 25%;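 further: 0% = vehicle and 100% = reference inhibitor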
# TLR9-MyD88 cf = TLR9-MyD88 interaction inhibition, confirmation; shares compounds with TLR9-MyD88 inh; 680 compounds, 51% hits; CHO TLR9/MyD88 BLA complementation, CCF4 FRET ratio; inhibition, % at 4.98 µM;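 active means mean inhibition across three repeats above about 21% taken from the earlier screen, limit read from the data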;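 further: blue over green emission ratio reports constitutive TLR9 MyD88 association via BLA complementation; 0% = DMSO vehicle wells and 100% = clavulanate BLA inhibitor wells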
# Target sequence (Q9NR96 whole entry, looked up): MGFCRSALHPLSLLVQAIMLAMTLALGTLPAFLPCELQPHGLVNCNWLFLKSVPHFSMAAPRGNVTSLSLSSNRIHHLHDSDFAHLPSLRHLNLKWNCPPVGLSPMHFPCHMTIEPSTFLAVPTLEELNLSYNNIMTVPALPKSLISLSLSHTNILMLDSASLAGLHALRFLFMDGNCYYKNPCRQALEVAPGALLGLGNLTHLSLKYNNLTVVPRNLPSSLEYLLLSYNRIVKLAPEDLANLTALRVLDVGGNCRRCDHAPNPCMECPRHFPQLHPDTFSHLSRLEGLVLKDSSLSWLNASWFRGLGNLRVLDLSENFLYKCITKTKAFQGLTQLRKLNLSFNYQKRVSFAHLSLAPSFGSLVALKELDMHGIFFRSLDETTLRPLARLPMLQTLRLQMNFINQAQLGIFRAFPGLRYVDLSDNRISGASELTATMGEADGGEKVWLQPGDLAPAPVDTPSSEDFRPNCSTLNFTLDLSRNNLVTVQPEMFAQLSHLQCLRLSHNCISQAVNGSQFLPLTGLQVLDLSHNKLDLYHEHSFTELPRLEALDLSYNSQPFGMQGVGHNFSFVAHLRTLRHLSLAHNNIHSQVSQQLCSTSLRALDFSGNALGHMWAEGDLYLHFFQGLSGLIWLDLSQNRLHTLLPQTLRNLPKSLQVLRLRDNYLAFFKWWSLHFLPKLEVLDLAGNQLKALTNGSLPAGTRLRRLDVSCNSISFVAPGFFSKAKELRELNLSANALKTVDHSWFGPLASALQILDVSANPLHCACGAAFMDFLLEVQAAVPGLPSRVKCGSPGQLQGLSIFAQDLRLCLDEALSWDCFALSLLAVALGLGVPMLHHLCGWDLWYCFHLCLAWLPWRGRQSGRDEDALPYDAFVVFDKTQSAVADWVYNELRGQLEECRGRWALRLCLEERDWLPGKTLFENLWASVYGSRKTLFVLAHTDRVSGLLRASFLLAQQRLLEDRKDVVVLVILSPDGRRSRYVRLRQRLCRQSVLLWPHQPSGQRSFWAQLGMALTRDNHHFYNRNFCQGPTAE
# BLA nonselective = non-selective beta-lactamase inhibitors in TLR9-MyD88 counter-screen; 680 compounds, 7% hits; shares compounds with TLR9-MyD88 inh; CHO-BLA cells, CCF4 FRET ratio, BLA reporter; inhibition, % at 4.98 µM; AID 540251;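 active means mean inhibition above a 50% cutoff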;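 further: counterscreen of TLR9-MyD88 hits on CMV-driven BLA in CHO-K1 cells; 0% = DMSO alone and 100% = clavulanate blocking BLA; higher means less blue over green ratio so more BLA blockade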
# TLR9 CHO cytotox = CHO cell toxicity counter-screen for TLR9-MyD88 inhibitors | inhibition, % at 4.98 µM | 680 compounds, 39% hits | TLR9-MyD88 CHO cells cytotoxicity, luminescence | shares compounds with TLR9-MyD88 inh | AID 588336; in the data active means inhibition above about 11%
# * = called active by the depositor; i = inactive; u = inconclusive; x = no result given; + = active, no number. Hits are enriched below; roughly 1.5% of the tested compounds scored in any of these assays.
SMILES,TLR9-MyD88 inh,Myeloid diff MLP,NOD2-RIPK2 inh,TLR4-MyD88 BLA,TLR9-MyD88 cf,BLA nonselective,TLR9 CHO cytotox
COc1ccc(NC(=O)CN2c3cccc4cccc(c34)S2(=O)=O)cc1OC,-5,i,0,x,x,x,x
O=S1(=O)Nc2c(ccc3cccnc23)-c2ccccc21,21*,i,25*,7,33*,17,99*
O=C1CC(c2ccccc2)CC2=C1C1(CCCC1)N=C(Nc1nc3ccccc3o1)N2 (stereo not given),x,i,-1,x,x,x,x
O=[N+]([O-])c1ccc2c(c1)C=C1CCCCC1(N1CCCCC1)O2 (stereo not given),24*,i,-14,6,-8,-5,-1
CCS(=O)(=O)Nc1ccc(C(=O)c2ccccc2)cc1,22*,i,8,6,-6,-4,5
CS(=O)(=O)c1ncc(Cl)c(C(=O)Nc2ccc(N3CCOCC3)cc2)n1,43*,x,47*,25,47*,34,95*
Nc1nnnn1/N=C/c1cc(Cl)ccc1O,28*,i,20,x,10,11,0
COc1ccc(C(=O)c2oc3ccc(OC)cc3c2N)cc1,-8,i,14,-12,x,x,x
COc1ccc(C(=O)c2sc3nc(-c4ccc(OC)cc4)ccc3c2N)cc1,21*,i,4,-2,45*,45,0
Cc1ccc(S(=O)(=O)C=CS(=O)(=O)c2ccc(C)cc2)cc1,29*,i,7,x,37*,24,97*
COc1cccc(CNC(=O)c2ccc(CS(=O)Cc3ccccc3Cl)o2)c1 (stereo not given),1,i,-1,x,x,x,x
COCc1[nH]nc2c1C(c1c(F)cccc1Cl)C(C#N)=C(N)O2 (stereo not given),3,i,7,-1,x,x,x
CC(=O)Oc1ccc(Cn2c(C)c(C(=O)NC3CC3)sc2=O)cc1,x,i,0,x,x,x,x
CS(=O)(=O)c1ncc(Cl)c(C(=O)Nc2ccc(OC(F)F)cc2)n1,42*,u,73*,x,45*,41,97*
Cc1ccsc1C1C=C(c2cccc(Br)c2)Nc2ncnn21 (stereo not given),28*,x,20,0,5,2,7
COCCNC(=O)C1(C)CCCN(Cc2cn(C)c3ccccc23)C1 (stereo not given),x,i,-8,x,x,x,x
O=C(NCCCl)NNc1c(Cl)cc(Cl)cc1Cl,22*,i,-1,-13,2,0,3
O=C(COC(=O)c1ccc2c(c1[N+](=O)[O-])C(=O)c1ccccc1C2=O)NC1CC1,25*,i,19,7,12,-4,19*
O=C(C1=NN(c2ccccc2)C2C(=O)N(c3ccccc3)C(=O)C12)c1ccccc1 (stereo not given),9,i,16,22,x,x,x
CCCn1c(/C=C/c2cc[n+](C)cc2)nc2ccccc21,30*,i,16,x,17,22,-1
Nc1cccc2c1C(=O)N(C(=O)c1ccc(Cl)c(S(=O)(=O)N3CCCCCC3)c1)C2=O,28*,i,17,19,8,13,2
CC(=O)Nc1cccc(NC(=O)c2cc([N+](=O)[O-])ccc2N2CCCCC2)c1,-3,i,-9,x,x,x,x
O=C(N/N=C/c1cccc2ccccc12)c1cc2ccccc2o1,23*,i,-5,x,3,-2,4
CC[C@]12c3[nH]c4cc(-c5ccco5)ccc4c3CCN1C(=O)[C@@H](CC(=O)NCCc1ccccn1)C[C@@H]2C(=O)N1CCN(C(=O)C2CC2)CC1,7,i,-8,x,-3,-3,1
C/C(Cl)=C\Cn1c(O)c(N=O)c2ccccc21,21*,i,19,8,9,11,2
SMILES,TLR9-MyD88 inh,Myeloid diff MLP,NOD2-RIPK2 inh,TLR4-MyD88 BLA,TLR9-MyD88 cf,BLA nonselective,TLR9 CHO cytotox
CCOC(=O)C1CCCN(C(=O)c2cc3c(-c4cccc(OC)c4)nn(C)c3s2)C1 (stereo not given),28*,u,5,-5,3,-2,27*
Cc1ccc(Cn2c(O)c(N=O)c3ccccc32)cc1,24*,i,13,9,1,3,5
CCn1nc(NC(=O)c2cccnc2)c2cc3cccc(C)c3nc21,23*,i,-20,-16,-6,-1,1
CN(C)S(=O)(=O)c1cccc(NC(=O)c2cc([N+](=O)[O-])ccc2N2CCCCC2)c1,22*,i,8,x,1,2,4
CCN1CCN(Cc2c(O)ccc3c2O/C(=C\c2ccc(C)cc2)C3=O)CC1,21*,i,16,10,10,14,1
O=C(c1cccc(F)c1)N1CCN(S(=O)(=O)c2ccccc2)CC1,5,i,-7,-7,x,x,x
CCOc1ccccc1N(CC(=O)NCCSCc1ccco1)S(=O)(=O)c1ccccc1,2,i,0,x,x,x,x
COc1ccccc1C1C=C(c2ccc(Cl)cc2)Nc2nc(N3C(=O)CCC3=O)nn21 (stereo not given),47*,i,53*,8,14,19,-2
CCc1c(C)nc2ncnn2c1NCCc1ccc(OC)c(OC)c1,-12,i,-9,12,x,x,x
COc1cc(/C=C/C(=O)OCC(=O)N(C)CC(=O)Nc2ccc(F)cc2)ccc1OC(F)F,6,i,-7,x,x,x,x
O=[N+]([O-])c1ccc(C=CC=Cc2ccccc2)cc1,25*,i,6,x,17,20,-3
C[C@]12c3[nH]c4ccc(Cl)cc4c3CCN1C(=O)[C@@H](CC(=O)NCc1ccco1)C[C@@H]2C(=O)N1CCCCC1,-5,i,5,x,x,x,x
CCOc1ccc(S(=O)(=O)Nc2ccc(Cl)cn2)c(C)c1C,-5,i,-9,-3,x,x,x
O=C1CCCCCC1C1(O)C(=O)Nc2ccccc21 (stereo not given),32*,i,-3,13,1,0,1
COc1cc(/C=C/C(=O)OCC(=O)Nc2ccc3[nH]c(=O)[nH]c3c2)ccc1OC(F)F,23*,i,-10,x,7,3,7
COc1ccc(C(=O)/C(=C\c2ccco2)N2C=CC=CC2=C(C#N)C#N)cc1,28*,u,85*,6,19,9,96*
c1ccc2c(CN3CCOCC3)c3ccccc3c(CN3CCOCC3)c2c1,0,i,-1,7,x,x,x
Cc1cc(NC(=O)c2c([N+](=O)[O-])cnn2C)no1,34*,i,-9,-13,3,-6,0
Cc1ccc(N2CC(C(N)=O)CC2=O)cc1 (stereo not given),-7,i,-2,20,x,x,x
O=C(/C=C/c1ccncc1)c1ccc2c(c1)OCCO2,7,x,7,15,x,x,x
Cc1ccc(S(=O)(=O)N2CCCCC2)cc1NCC(=O)Nc1ccc(Br)cc1F,4,i,-7,x,x,x,x
COC(=O)c1ccc2nc(-c3ccc(C#N)cc3)c(Cc3cccc(F)c3)n2c1,x,i,1,x,x,x,x
CCCCOCCCNC(=O)C[C@@H]1C[C@@]2(C(=O)OCC)CCCC=C2N(Cc2ccco2)C1=O,x,i,-1,x,x,x,x
Nc1ncnc2c1ncn2C1OCC(O)C1O (stereo not given),x,i,-1,x,x,x,x
CCn1nc(-c2ccccc2)c2nc3ccccc3nc21,25*,i,10,25,35*,34,4

# High-throughput results deposited in PubChem BioAssay by several laboratories.
